Structures are written as SMILES. Unmarked numbers belong to inactive results. Calls of active or inactive are those of the source. The rule behind the calls is not given here.

By AC50 is commonly meant the concentration giving half of the maximal activity seen.

This experiment can be described thus: C difficile toxins, biochemical counterscreen, UDPG substrate absence, confirmatory dose response (AID 720650). The settings on record: series mostly up to 19.5 µM. (The purpose of a counterscreen is to sort out artefacts and off-target activity.)
Consider `COc1ccc(NC(=O)c2cc(C)nc3ccccc23)c(OC)c1`, for which the AC50 entry was “inactive”.
With `S=C(c1cn(Cc2ccccc2)c2ccccc12)N1CCOCC1`, the AC50 result is “inactive”.
As for `CC(=O)C1=CCC(c2ccccc2)N(S(=O)(=O)c2ccc(C)cc2)C1` (centres undefined), the AC50 result was “inactive”.
In the case of `O=C(Nc1ccc(N2CCOCC2)c(Cl)c1)c1ccc(F)cc1` it was “inactive”; in that of `O=C(C[C@@H]1CC[C@H]2[C@@H](COC[C@@H](O)CN2Cc2ccc(Oc3ccccc3)cc2)O1)Nc1nccs1`, “inactive”; in that of `Cc1ccc(Cc2c(-c3ccc(C)cc3)nc3ccc(Cl)cn23)cc1`, “inactive”.
In the case of `CNc1cncc(-c2ccc(O)cc2)n1` it was 11.7 µM (active).
As for `CCCS(=O)(=O)NC(=O)C1(C)CCN(C(=O)c2ccco2)C1` (centres undefined), the AC50 result was “inactive”.
In the case of `COc1ccc(NC(=O)C2CC(=O)N(c3ccccc3F)C2)cc1S(=O)(=O)N1CCCCC1` (centres undefined) it was “inactive”; in that of `CC(C)Cc1[nH]c(=O)c(C#N)c2c1CCC2`, “inactive”; in that of `COc1ccc(-c2cn3cc(C)ccc3n2)cc1F`, greater than 39 µM.
In the case of `CCNC(=O)C[C@H]1CC[C@@H]2[C@H](COc3ccc(NC(=O)c4ccc5c(c4)OCO5)cc3C(=O)N2C)O1` it was greater than 42 µM.
In the case of `O=C(O)c1c(C(=O)O)c(-c2ccc(Br)cc2)n2c1CSC2` it was “inactive”; in that of `CCOc1cc(/C=N\n2nnnc2N)ccc1O`, “inactive”; in that of `CC(C)(C)C(=O)C1=C(O)C(=O)N(c2ccccc2)C1c1ccccc1` (centres undefined), greater than 39 µM.
Turning to `CCN(C(=O)CN1C(=O)NC2(CCC(C)CC2)C1=O)C1CCCCC1` (centres undefined), the AC50 result is “inactive”.
Consider `O=c1c2ccccc2nc(/C=C/c2ccc(O)cc2)n1-c1ccccc1O`, for which the AC50 was greater than 39 µM.
Take `S=c1nc(-c2cccc(Cl)c2)[nH][nH]1`: the AC50 was 3.82 µM (active).
With `CCOc1ccc(S(=O)(=O)NCCC(=O)NCc2ccccn2)cc1`, the AC50 result is “inactive”.
Turning to `COc1ccc(C2=NS(=O)(=O)N(C)C(C(=O)N3CCOCC3)=C2)cc1`, the AC50 result was “inactive”.
In the case of `CCOc1ccc(/C=N/n2nnnc2N)cc1O` it was “inactive”; in that of `Clc1cccc(-c2ccc3ncnc(NCc4cccs4)c3c2)c1`, “inactive”.
On to `O=C(O)c1ccc(-c2nnc(-c3ccccc3)o2)cc1`, for which the AC50 result is “inactive”.
In the case of `Cc1ccc2c(C)c3ccc4ccccc4c3c[n+]2c1` it was “inactive”; in that of `O=C(NCCc1cccc(Cl)c1)c1ccc(Cl)c([N+](=O)[O-])c1`, “inactive”.
With `Cc1nc(-c2ccccn2)nc(SCC(=O)c2ccc(F)cc2)c1Cl`, the AC50 result is “inactive”.
In the case of `CO[C@@H]1CN(C)C(=O)c2cc(NC(=O)NC(C)C)ccc2OC[C@@H](C)N(S(C)(=O)=O)C[C@H]1C` it was “inactive”.
In the case of `Cc1ccc(C)c2nc(Cl)c(C3NC(=O)c4ccccc4N3)cc12` (centres undefined) it was “inactive”; in that of `Cc1cc(C(=O)NNc2ccc(C)c(C)c2)no1`, 0.287 µM (active); in that of `O=C(C[C@H]1CC[C@H]2[C@@H](COC[C@@H](O)CN2Cc2ccccc2)O1)NCCc1ccccc1`, “inactive”.
In the case of `COc1ccccc1Oc1cn[nH]c1-c1ccc(O)cc1O` it was 11.6 µM (active).
As for `Cn1c(=O)c2c(nc(N3CCOCC3)n2CCSc2ncccn2)n(C)c1=O`, the AC50 result was “inactive”.
In the case of `O=C(O)c1ccc2c(c1)N(Cc1cccc(F)c1)C(=O)CS2` it was “inactive”; in that of `Oc1cc(O)cc(/C=C/c2ccc(O)c(O)c2)c1`, “inactive”; in that of `CCCCNS(=O)(=O)c1ccc(OCC(=O)OC)cc1`, “inactive”.
Consider `Cc1cnc(C(=O)OCC(=O)Nc2ccc(OCc3ccccc3)cc2)cn1`, for which the AC50 result was “inactive”.
In the case of `Cc1ccc(/C=C(\C#N)C(=O)Nc2ccccn2)o1` it was “inactive”; in that of `Nc1ccc(N=Nc2ccc(O)cc2)c(N)n1`, 7.86 µM (active).
In the case of `CN(C)CC(=O)N1CC[C@@H]2[C@H]1c1cc(-c3ccccc3)ccc1N(C)[C@H]2CO` it was 14.1 µM (active).

The values above are taken from PubChem BioAssay AID720650 (Broad Institute, 2013).
